Laboratory results reported in the supplement of paper PMC3334620.
In all, about 33,000 sequences were measured (“E-score (-0.5 to 0.5)”: median about -0.0034, highest 2% from about 0.25 on). What follows is part of a selection rich in the highest values, with near analogues and random picks from the rest.

target: T1, Yap3 (UniProt P38749); test: PBM E-score (8-mer binding enrichment) (E-score (-0.5 to 0.5)); higher = stronger / more preferred TF binding; settings: protein concentration: 100 nM; construct: GST-full length
T1 sequence: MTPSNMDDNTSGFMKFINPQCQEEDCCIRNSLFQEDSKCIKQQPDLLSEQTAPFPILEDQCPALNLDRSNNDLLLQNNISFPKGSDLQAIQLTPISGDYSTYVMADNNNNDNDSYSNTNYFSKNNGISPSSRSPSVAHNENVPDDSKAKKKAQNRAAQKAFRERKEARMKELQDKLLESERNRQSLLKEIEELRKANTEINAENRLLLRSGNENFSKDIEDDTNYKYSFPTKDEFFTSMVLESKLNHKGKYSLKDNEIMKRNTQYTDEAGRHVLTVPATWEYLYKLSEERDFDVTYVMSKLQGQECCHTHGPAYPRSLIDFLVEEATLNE
Procedure: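 Universal 'all 10-mer' protein binding microarrays (Agilent AMADID 015681) probed with GST-tagged S. cerevisiae TFs (full-length or DBD) made by in vitro transcription/translation (PURExpress), about 100-200 nM. Bound TF was detected with fluorescent anti-GST. Each ungapped 8-mer (which stands for itself and its reverse complement) is scored by the PBM enrichment score (E-score), a modified Wilcoxon-Mann-Whitney statistic from -0.5 to +0.5, computed with the Universal PBM Analysis Suite. Scale: above 0.35 generally sequence-specific binding.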

Sequence | PBM E-score
AATCGAAC | 0.107
TCGATCCA | -0.0884
ATTAGTGG | 0.243
GACTTACC | -0.11
ATATCAAG | 0.26
ATTAGTTG | 0.192
CATTAATA | 0.193
ATTAAAAA | 0.285
CAGGTGCG | 0.015
CTAGTTAA | 0.26
CGTGGTCA | -0.112
GTTTGTAA | 0.0859
GGACCGGA | -0.112
ATCTACTA | 0.185
GATTACCA | 0.153
CTTAGGTC | -0.0924
ACCTTCAG | -0.0617
CTCAGACA | 0.087
GGAGCAAA | 0.016
AAGGAAAA | 0.156
CGCGATTA | 0.27
GTAATTAC | 0.306

Sequence | PBM E-score
ATTACTCA | 0.299
AATTTGAA | 0.131
CCAGTTCG | -0.114
ATCAATTA | 0.318
AAAGGCAA | 0.254
AAGGTATC | -0.00987
CCAATATA | 0.0353
GGAACGAC | -0.133
GCTACTAC | 0.255
ATGTAACG | 0.164
GGCTCTGA | -0.03
AATCGGGA | 0.0297
AATTATAA | 0.224
AAAAAATA | 0.287
CGAGCCAC | -0.228
CAGCTGCC | -0.0739
GATTACTA | 0.225
GCAGCAAA | -0.0366
TACCCAAA | 0.0436
TCCGGTCA | 0.00023
CGTTAGTA | 0.241
GCACACGC | -0.0783

Sequence | PBM E-score
ATAAAAAA | 0.187
CCGCCTAA | -0.155
GCAGAGAC | -0.322
CGAAGTAA | 0.0985
AGCAACGA | 0.117
CTTAGTAC | 0.0262
CGGCTGTA | -0.147
CGTAATAA | 0.29
CTTAATCA | 0.166
AGAATAAG | 0.11
AACCACCG | -0.0601
AATTTCTG | 0.089
CAGAACAA | 0.248
CCTGGATA | -0.231
CTATTTTC | 0.114
CATAATGG | -0.033
GTACTGAA | 0.117
AATTATGA | 0.278
CTTCTGAA | 0.0313
ATGACTAA | 0.431
AATACGTA | 0.296
AATATCAC | 0.222

Sequence | PBM E-score
GAATGGAA | 0.131
GTAGTTAA | 0.142
GAAAACGA | 0.00196
GGATGATA | 0.122
ATAAATTG | 0.312
CAAATGGA | -0.0854
CATAATCC | 0.0889
ACGTATTG | 0.111
ACATGTAC | 0.112
TGAAAGCA | 0.254
GAATATCA | 0.159
AGCGCACG | -0.0432
GGTTACGA | 0.06
GCTAATAC | 0.176
CCTGACAG | -0.0186
GTTAAATA | 0.178
AGTGCTCG | -0.11
ATTACACA | 0.255
ATATACTC | 0.126
ACTAACAC | 0.125
ATAGTTAA | 0.114
